The record followed here is PubChem BioAssay (NCI).

Structures are written as SMILES. Compounds without any hit were thinned out: in the full panel of roughly 83,000, 20% have a hit.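 Cells were grown in 96-well plates and exposed to the test compound at a single concentration for 48 hours; results are reported as percent growth, with values below 10 considered active.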 A number with no mark means an inactive call. Calls of active or inactive are those of the source.

Among the test systems are HCT-15 colon; HT29 colon; SNB-75 CNS; SNB-19 CNS; U251 CNS; PC-3 prostate; SK-MEL-5 melanoma; UACC-62 melanoma; LOX IMVI melanoma; SK-MEL-28 melanoma; SK-MEL-2 melanoma; SN12C renal; UO-31 renal; TK-10 renal; ACHN renal; CAKI-1 renal; A498 renal; CCRF-CEM leukemia; MOLT-4 leukemia.
What all share (experiment): NCI-60 one-dose screen, 48 h (100 = growth as untreated, 0 = no growth, -100 = all killed)
Conditions in all cases: 10 µM

For the molecule `C/C(=N\NC(=S)N1CCCC1)c1ccccn1`, the growth with HCT-15 colon was 31%; in the experiment with HT29 colon it was 26.3%; in the experiment on SNB-75 CNS, 39.2%; with SNB-19 CNS, 20.3%; in the experiment with U251 CNS, 4.05% (active); in the experiment on PC-3 prostate, 24.7%. The growth is 4.15% (active) in the experiment with SK-MEL-5 melanoma; -35.9% (active) in the experiment with UACC-62 melanoma; 1.56% (active) in the experiment with LOX IMVI melanoma; 24.3% in the experiment on SK-MEL-28 melanoma; 13.8% with SK-MEL-2 melanoma; 14.3% in the experiment with SN12C renal. Moreover, the growth with UO-31 renal was -3.72% (active); in the experiment with TK-10 renal, 28.5%; in the experiment on ACHN renal it was 15.5%; in the experiment with CAKI-1 renal it was 6.32% (active); in the experiment on A498 renal, -5.14% (active); in the experiment on CCRF-CEM leukemia, 0.145% (active). Also, the growth in the experiment with MOLT-4 leukemia is 3.06% (active).

Consider `Cc1ccc(/C(CS(=O)(=O)c2ccc(C)cc2)=N\O)cc1`, for which the growth in the experiment with HCT-15 colon is 95.2%; in the experiment with HT29 colon, 99.7%; in the experiment on SNB-75 CNS it was 87.8%; in the experiment on SNB-19 CNS, 88%; in the experiment on U251 CNS, 90.4%; with PC-3 prostate, 94.3%. In addition, the growth in the experiment on SK-MEL-5 melanoma was 98.9%; with UACC-62 melanoma, 87.3%; in the experiment with LOX IMVI melanoma, 102%; with SK-MEL-28 melanoma it was 103%; in the experiment with SK-MEL-2 melanoma, 104%; with SN12C renal, 89.3%. The growth in the experiment with UO-31 renal is 93%; in the experiment on TK-10 renal it was 82.7%; in the experiment with ACHN renal it was 91.7%; in the experiment on CAKI-1 renal, 92.4%; in the experiment with A498 renal it was 92.2%; with CCRF-CEM leukemia it was 86.7%. The growth in the experiment with MOLT-4 leukemia was 102%.

As for `Cc1nc2sccn2c1-c1csc(Nc2cccc(Cl)c2C)n1`, the growth was 46.4% with HCT-15 colon; 31% in the experiment with HT29 colon; 77.5% in the experiment with SNB-75 CNS; 77.1% in the experiment on SNB-19 CNS; 60.8% in the experiment with U251 CNS; 53.1% in the experiment on PC-3 prostate. Besides, the growth with SK-MEL-5 melanoma is 16.5%; in the experiment on UACC-62 melanoma, 53.3%; in the experiment on LOX IMVI melanoma, 61.4%; with SK-MEL-28 melanoma, 59.7%; in the experiment with SK-MEL-2 melanoma, 43.8%; in the experiment on SN12C renal, 59.4%. Besides, the growth with UO-31 renal is 51.2%; in the experiment with TK-10 renal it was 54.6%; in the experiment with ACHN renal it was 60.3%; with CAKI-1 renal it was 51.4%; in the experiment with A498 renal, 36.1%; in the experiment with CCRF-CEM leukemia it was 47.1%. Moreover, in the experiment with MOLT-4 leukemia, the growth was 40.2%.

On to `COc1ccc(-c2nsc3c2NC(=O)CC3c2ccc(Cl)cc2)cc1` (configuration not stated), for which the growth is 86.3% in the experiment on HCT-15 colon; 89.8% with HT29 colon; 91.2% in the experiment with SNB-75 CNS; 95.9% in the experiment with SNB-19 CNS; 93.3% in the experiment on U251 CNS; 82% in the experiment with PC-3 prostate. The growth with SK-MEL-5 melanoma was 81.8%; with UACC-62 melanoma, 73.4%; in the experiment with LOX IMVI melanoma it was 90.4%; with SK-MEL-28 melanoma, 103%; in the experiment on SK-MEL-2 melanoma, 77.2%; in the experiment on SN12C renal, 83.8%. Moreover, the growth in the experiment on UO-31 renal is 62.8%; with TK-10 renal it was 83.9%; in the experiment on ACHN renal, 82.7%; with CAKI-1 renal, 80.2%; with A498 renal, 83.3%; in the experiment on CCRF-CEM leukemia, 74.4%. For the same molecule, the growth in the experiment with MOLT-4 leukemia is 66.9%.

`O=c1c2cccc3c(Nc4ccc(Br)cn4)ccc(c32)c2nc3ccccc3n12`: the growth was 72% in the experiment on HCT-15 colon; 94.6% in the experiment on HT29 colon; 44% in the experiment with SNB-75 CNS; 85.9% in the experiment with SNB-19 CNS; 93.6% with U251 CNS; 76.7% in the experiment on PC-3 prostate. Further, the growth is 76.2% with SK-MEL-5 melanoma; 84.8% with UACC-62 melanoma; 87.2% with LOX IMVI melanoma; 72.9% in the experiment with SK-MEL-28 melanoma; 108% in the experiment with SK-MEL-2 melanoma; 92.3% in the experiment on SN12C renal. For the same molecule, the growth was 52.1% in the experiment with UO-31 renal; 78.1% in the experiment with TK-10 renal; 90.2% in the experiment with ACHN renal; 83.9% with CAKI-1 renal; 93.9% in the experiment on A498 renal; 97.9% in the experiment with CCRF-CEM leukemia. Also, in the experiment with MOLT-4 leukemia, the growth is 92.9%.

As for `Cc1ccc(C(=O)O)c(N)c1C`, the growth with HCT-15 colon is 99.7%; in the experiment on HT29 colon it was 101%; with SNB-75 CNS, 82.6%; in the experiment with SNB-19 CNS, 107%; with U251 CNS it was 100%; in the experiment with PC-3 prostate, 94.6%. The growth in the experiment with SK-MEL-5 melanoma was 107%; in the experiment with UACC-62 melanoma it was 103%; in the experiment on LOX IMVI melanoma, 93.8%; in the experiment on SK-MEL-28 melanoma it was 122%; in the experiment on SK-MEL-2 melanoma it was 89.3%; with SN12C renal it was 106%. For the same molecule, the growth in the experiment on UO-31 renal is 57.6%; in the experiment on TK-10 renal, 122%; in the experiment on ACHN renal it was 103%; in the experiment on CAKI-1 renal it was 92.6%; in the experiment with A498 renal, 108%; with CCRF-CEM leukemia, 93.4%. Moreover, in the experiment on MOLT-4 leukemia, the growth was 93.6%.

Take `C[n+]1c(/C=C/c2c[nH]c3ccccc23)ccc2ccccc21`: the growth in the experiment with HCT-15 colon is 90.7%; in the experiment with HT29 colon it was 49.2%; in the experiment on SNB-75 CNS, 90.9%; with SNB-19 CNS, 68.4%; in the experiment with U251 CNS, 69.9%; in the experiment with PC-3 prostate it was 52.1%. Also, the growth was 59.2% with SK-MEL-5 melanoma; 54.2% in the experiment on UACC-62 melanoma; 60.5% with LOX IMVI melanoma; 84.8% with SK-MEL-28 melanoma; 83.9% in the experiment with SK-MEL-2 melanoma; 64.4% in the experiment with SN12C renal. Moreover, the growth with UO-31 renal was 60.5%; in the experiment with TK-10 renal, 89.6%; in the experiment on ACHN renal, 77.1%; in the experiment with CAKI-1 renal, 88.8%; in the experiment on A498 renal it was 54.5%; with CCRF-CEM leukemia it was 43.4%. Moreover, in the experiment with MOLT-4 leukemia, the growth was 9.37% (active).

Turning to `CCCCc1ccc(NC(=O)N(CCCl)N=O)cc1`, the growth in the experiment with HCT-15 colon is 102%; with HT29 colon, 99.6%; in the experiment with SNB-75 CNS, 90.4%; with SNB-19 CNS, 88.5%; in the experiment with U251 CNS, 80.8%; in the experiment on PC-3 prostate, 94%. Also, the growth with SK-MEL-5 melanoma was 97.9%; with UACC-62 melanoma, 86.2%; in the experiment on LOX IMVI melanoma it was 89.3%; with SK-MEL-28 melanoma, 101%; in the experiment with SK-MEL-2 melanoma, 94.8%; in the experiment with SN12C renal, 96.1%. In addition, the growth was 81.3% in the experiment on UO-31 renal; 105% in the experiment on TK-10 renal; 106% with ACHN renal; 99.3% in the experiment on CAKI-1 renal; 103% in the experiment on A498 renal; 88.2% in the experiment on CCRF-CEM leukemia. Also, the growth with MOLT-4 leukemia was 98.7%.
